An excerpt weighted towards active compounds, which were near 6.8% of everything screened.
MK inhibit: blocks S. pneumoniae mevalonate kinase; inhibition, % at 10 µM; 65,000 tested, 0.48% active; purified MK, PK/LDH-coupled NADH absorbance 340 nm;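 active means ranked among the strongest by inhibition in the single 10 µM screen, a fixed top-ranked set picked for dose follow-up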
Abs 340nm: compounds absorbing at 340 nm | fold change at 10 µM | compound absorbance at 340 nm, fold over control | 65,000 tested, under 10 active;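 active means at 10 µM dose, initial 340 nm absorbance at least 2 fold that of control wells; inactive means change under 2 fold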;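 further: initial absorbance extrapolated from kinetic A340 decline of NADH oxidation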
NADH coupling: inhibitors of enzymes used to reach an NAD/NADH endpoint; coupled PK/LDH NADH assays, four targets; IC50, µM (highest dose often 10 µM); 65,000 tested, 0.02% active; AID 774;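 active means single-dose screening hits from any of four coupled enzyme assays that gave an IC50 when retested across doses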;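 further: the DPM-DC format reads NADH fluorescence rather than 340 nm absorbance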
Spn DPM-DC inh: blocks S. pneumoniae diphosphomevalonate decarboxylase. purified DPM-DC, PK/LDH coupled NADH fluorescence. calls only at 10 µM. 65,000 tested, 0.49% active. AID 556;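 active means the 320 compounds with the highest percent inhibition in the single-dose primary screen, excluding strongly autofluorescent ones, cut at about 32% in these data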;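 further: kinetic rate of NADH fluorescence loss reporting ADP formed by the decarboxylase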
Spn PMK inh: S. pneumoniae PMK inhibition; 65,000 tested, 0.49% active; inhibition, % at 10 µM; purified PMK, PK/LDH-coupled NADH absorbance 340 nm;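 active means top-ranked compounds by inhibition in the single 10 µM screen, taking a fixed number of the strongest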
Fluor 339 460: intrinsic fluorescence of library compounds, ex339/em460 – biochemical, MLSMR library, data from DPM-DC assay, artefact control, profiling panel; 65,000 tested, 5.5% active; fluorescence fold increase at 10 µM; compound autofluorescence, ex339/em460 nm, NADH buffer; hits give high values; 1 = no-compound wells, NADH background;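 active means at 10 µM, mean starting fluorescence two-fold or more over control wells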;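 further: signal is the first read of a kinetic run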
Large screens that a line does not name were inactive; ! = a repeat was not active.

N#CCSc1nnc(COc2ccc3ccccc3c2)o1	none
CCc1ccc2[nH]c(=O)c(C(c3nnnn3CCOC)N3CCN(c4ccccc4)CC3)cc2c1 (stereo not given)	none
Cc1oc2c(C)c3oc(=O)c4c(c3cc2c1C)CCC4	none
O=C(Nc1cc2nn(-c3ccccc3)nc2cc1Cl)c1ccco1	Fluor 339 460 3.8 (not shown: Spn DPM-DC inh)
Cc1cc(N)n2nc(-c3ccccc3)cc2n1	none
O=C(Cn1c(SCC(=O)NC2CCCC2)nnc1-c1ccncc1)Nc1ccc2c(c1)OCO2	none
Cc1ccc(C)c(-c2nc3ccc(N)cc3[nH]2)c1	Fluor 339 460 3 (not shown: Spn DPM-DC inh)
Cc1oc(-c2cc(Cl)ccc2Cl)cc1-c1nn2c(C)nnc2s1	none
O=C(Nc1ccc2oc(-c3cccnc3)nc2c1)c1cc2ccccc2o1	Fluor 339 460 2.1 (not shown: Spn DPM-DC inh)
COc1ccc(CN2C(=O)c3ccccc3C2C(=O)NCC2CCCO2)c(OC)c1 (stereo not given)	none
CCN1CC=C2C(C#N)=C(N)C(C#N)(C#N)C(CCc3ccccc3)C2C1 (stereo not given)	Fluor 339 460 5.1 (not shown: Spn DPM-DC inh)
COc1ccccc1N(C(=O)c1snc(C(N)=O)c1N)C(C(=O)NCCC(C)C)c1ccco1 (stereo not given)	Fluor 339 460 2.47
CCCCN(Cc1cc2cc(OC)ccc2[nH]c1=O)C(=O)c1ccccn1	Fluor 339 460 2.5 (not shown: Spn DPM-DC inh)
COc1ccc2[nH]c(=O)c(CN(C)C(=O)c3ccncc3)cc2c1	Fluor 339 460 2
CCS(=O)(=O)NCc1csc(C)n1	none
CCc1ccccc1NC(=O)Cn1nnc(-c2cccnc2)n1	none
CCN1CCN(C(c2cccs2)C(C)NC(=O)C(C)C)CC1 (stereo not given)	none
CN(C)S(=O)(=O)c1cccc(C(=O)C2=C3SC=C(c4ccccc4)N3CC2)c1	Spn DPM-DC inh active
N#Cc1c(N)nc2c(c1-c1ccncc1)CCCCC2	none
Cc1[nH]n2c(=O)c3c(nc2c1-c1ccccc1)CCCC3	none
O=C1CC(c2ccccc2)Cc2nc(N3CCc4ccccc43)ncc21 (stereo not given)	Fluor 339 460 3.01 (not shown: Spn DPM-DC inh)
COc1ccccc1-c1ccc(C(=O)O)o1	Fluor 339 460 3.3
COC(=O)c1c(NC(=O)c2nn(C)cc2Cl)sc2c1CCCC2	Fluor 339 460 2.4 (not shown: Spn DPM-DC inh)
C#CCOc1ccc2c(C)cc(=O)oc2c1	Fluor 339 460 3.9 (not shown: Spn DPM-DC inh)
Cc1cc(C)c2nc(-c3ccccn3)cc(C(=O)NCc3ccco3)c2c1	Fluor 339 460 3.6 (not shown: Spn DPM-DC inh)
C[C@@H](NC(=O)c1coc(=O)c(Br)c1)c1ccccc1	none
CCOC(=O)c1c(NC(=O)c2cccs2)sc2c1CCCC2	Fluor 339 460 2.3 (not shown: Spn DPM-DC inh)
COC(=O)NCC12CC3CC(C1)CC(CNC(=O)OC)(C3)C2	none (no result: MK inhibit)
COc1ccc(C2CC(c3cccs3)n3nc(N)nc3N2)cc1 (stereo not given)	Fluor 339 460 2
O=C(Nc1cccc2nsnc12)c1cccs1	Fluor 339 460 3.6! (not shown: Spn DPM-DC inh)
COc1ccc(C2C=C(c3ccccc3)Nc3nc(CCCO)nn32)cc1 (stereo not given)	Fluor 339 460 4.87 (not shown: Spn DPM-DC inh)
O=C(CSc1ncnc2c1cnn2-c1ccccc1)Nc1ccc2c(c1)OCO2	Spn DPM-DC inh active
CN(C)c1ccc(C(=S)NCc2ccco2)cc1	none
CCCn1c(SCC(=O)NC(=O)NCc2ccco2)n[nH]c1=O	none
CCCCCOC(=O)c1cc(=O)[nH]c2ccccc12	Fluor 339 460 2
O=C1C(=O)N(CCN2CCOCC2)C(c2ccncc2)/C1=C(/O)c1ccc2c(c1)OCO2 (stereo not given)	MK inhibit 79
COc1cccc(OC)c1C(=O)N1CCN(Cc2ccccc2C(F)(F)F)CC1	none
Cc1csc2nc(=O)c3ccccc3n12	Fluor 339 460 3.67 (not shown: Spn DPM-DC inh)
Cc1nn(-c2ccc(F)cc2)c2sc(C(=O)OC3CCOC3=O)cc12 (stereo not given)	Fluor 339 460 2.1 (not shown: Spn DPM-DC inh)
O=c1c2c(nc3c(-c4ccc(Cl)cc4)c[nH]n13)CCCC2	Fluor 339 460 4.1 (not shown: Spn DPM-DC inh)
O=C(c1ccc2ccccc2c1)N1CCN(c2ccc(O)cc2)CC1	Spn PMK inh 26.0
CC(C)Cn1c(SCc2nnc(-c3cccs3)o2)nc(O)cc1=O	none
COc1ccc(-c2nc(C#N)c(N3CCOCC3)o2)cc1OC	MK inhibit 11, Fluor 339 460 3.1 (not shown: Spn DPM-DC inh)
CCOC(=O)CSc1nc(N)c2c3c(sc2n1)CCCC3	none
Cc1cc(=O)oc2cc(OC(C)C(=O)O)c(Cl)cc12 (stereo not given)	Spn DPM-DC inh active, Fluor 339 460 3.17
O=c1oc2cc(OCc3nn[nH]n3)ccc2c2c1CCCC2	Fluor 339 460 3.8 (not shown: Spn DPM-DC inh)
N#Cc1sc2nc3c(c(-c4cccnc4)c2c1N)CCC3	none
COc1ccc(N2CCN(C3CC(=O)NC3=O)CC2)cc1 (stereo not given)	none
CC1(C)Cc2c(c(N3CCOCC3)nc3sc(-c4ccc(C(=O)O)o4)c(N)c23)CO1	Fluor 339 460 3.8 (not shown: Spn DPM-DC inh)
Cc1cc(OCc2nn[nH]n2)c2c(-c3ccccc3)cc(=O)oc2c1	Fluor 339 460 2
CCCc1nc2ccccc2n2cc3c(=O)n(C)c(=O)n(C)c3c12	none
CN1CC=C2C(C#N)=C(N)C(C#N)(C#N)C(c3cccc(Cl)c3Cl)C2C1 (stereo not given)	none
O=C(Nc1ncnc2c1ncn2C1OC(COC(=O)c2ccccc2)C(F)C1O)c1ccccc1 (stereo not given)	none
COC(=O)Cc1c(C)c2ccc(OCC(=O)N3CCOCC3)cc2oc1=O	Fluor 339 460 2.9 (not shown: Spn DPM-DC inh)
N#CCn1c(C2CCCCC2)nc2ccccc2c1=O	none
O=C(Nc1ccc2nn(-c3ccccc3)nc2c1)c1cccnc1	none
Cc1cc2c(cc1C)NC(c1cccnc1)C1=C(CC(C)(C)CC1=O)N2 (stereo not given)	none
COc1ccccc1NC(=O)c1ccc(Br)o1	none
COCCNC(=O)c1cc2c(=O)n3cccc(C)c3nc2n1C	Fluor 339 460 2.1 (not shown: Spn DPM-DC inh)
COC(=O)c1[nH]c2ccc(C)cc2c1NC(=O)Nc1ccccc1OC	Fluor 339 460 2.6
CC1=C(C(=O)OCc2ccccc2)C(c2ccco2)C2=C(CC(C)(C)CC2=O)N1 (stereo not given)	none
Cc1cc2cc(CCNC(=O)c3c(-c4ccccc4Cl)noc3C)c(=O)[nH]c2cc1C	none
O=C(Cc1c(O)c2ccccc2[nH]c1=O)OC1CCCCC1	none
Nn1c(SCC(=O)Nc2ccccc2)nnc1-c1cccnc1	none
COc1ccccc1-c1coc2c(CN3CCN(C)CC3)c(O)ccc2c1=O	Fluor 339 460 2.2 (not shown: Spn DPM-DC inh)
CCc1nc(N2CCOCC2)c(C#N)c2c1COC(C)(C)C2	Fluor 339 460 3.7 (not shown: Spn DPM-DC inh)
Cc1nc2sc(C(c3cccs3)N3CC(C)CC(C)C3)c(O)n2n1 (stereo not given)	none
